Experimental data: the supplement of paper PMC8728848
Many of the other results were omitted from the sample, so the strongest signals are more common in it than they were.

B1: Protectin (Homo sapiens), P13987 (protein)
chain: MGIQGGSVLFGLLLVLAVFCHSGHSLQCYNCPNPTADCKTAVNCSSDFDACLITKAGLQVYNKCWKFEHCNFNDVTTRLRENELTYYCCKKDLCNFNEQLENGGTSLSEKTVLLLVTPFLAAAWSLHP
B2: a L Fucosidase (Streptosporangium roseum), D2B1P1_STRRD (protein)
chain: MRRKLLLVPAVGLLVIGSIFATQPVASADTPPVYEPTVESLNSHPVPQWFNDDKFGIFIHWGAYSVPAWGPRGSYAEWYGNYMNAGGSATNAHHKATYGQDFNYDAFLQQWKAEKFDPADWVKLFKDAGAKYFVLTSKHHEGMALWDSKSSGRDSVDLGPGRDLAKELFDAARKDEAKLKAGFYYSLYEWYNPAYTGRPATNPYTGAEIPYTGAPGGGDYVKDYMLPQMRELIDGYDPDIIWCDGQWEKPASYWNTAGVIADYYNKALNSGKEVAVANRCKIQSGNLDSPELDFQTPEYTVKPDIDPVKWESSRGIAHSYGYNQNEPEEDHLTSDQLVDSLVDIVSKNGNLLLDIGPKADGTIPEIQRQRLLDIGAWLKANGEAIYGTTYWNRAEEKGGPDDVRYTAKDATLYATALKWPGEQLTLGADLPVDHSTRITMLGSGARLSWSRDEQGRVVVNTPQEAGKHAYVFKIETPGVRSLLRTSSSLAKEIAPGRTISGELTVTNPGKRHTPATKLSLTVPQGWTATLGAPRVRPLGPGESVKVPISVSAPEGVAPAPYTLGLYQRTGRMGTTTALPLTVNRPNLSLGKPATQKSTGYDAPASRAVDGNTGGDWSAGSTTHTAEPEKQAWWQVDLGASARLDSVDVWNRLDCCADRLKDFWVMASDQPFTTDDLDQARTAPGVTAVHVGEQAGSPSKVKLPEGTRGRYVRIQLASPSNPLSLAEVQVRGSMARPNLSLGKPATQKSTGYDAPASRAVDGNTGGDWSAGSTTHTAEPEKQAWWQVDLGASARLDSVDVWNRLDCCADRLKDFWVMASDQPFTTDDLDQARTAPGVTAVHVGEQAGSPSKVKLPEGTRGRYVRIQLASPSNPLSLAEVQVRLEHHHHHHS

Experiments:
Assay in all cases: glycan array binding signal (z-score within array); higher = stronger binding
Settings in all cases: glycan notation: IUPAC condensed, linker removed
[1] = target: Neu5Ac(a2-3)Gal(b1-4)[Fuc(a1-3)]GlcNAc(b1-6)[Gal(b1-3)]GalNAc
Method in brief: (§1)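 Glycan array binding is given as a within-array Z-score, which can be read as non-binding when negative. The arrays, 3228 of them, came from the Consortium for Functional Glycomics database and were retained only where the protein sequence was available. Z-scores were averaged across arrays of the same protein sequence at different concentrations or buffers and across linkers.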

[2] = target: Neu5Ac(a2-6)Gal(b1-4)GlcNAc(b1-2)Man(a1-3)[Gal(b1-4)GlcNAc(b1-2)Man(a1-6)]Man(b1-4)GlcNAc(b1-4)GlcNAc
Method in brief: as §1

[3] = target: Neu5Ac(a2-6)GlcNAc(b1-4)GlcNAc
Method in brief: as §1

[4] = target: Neu5Gc(a2-3)Gal(b1-3)[Fuc(a1-4)]GlcNAc
Method in brief: as §1

[5] = target: Fuc(a1-2)Gal
Method in brief: as §1

[6] = target: Fuc(a1-2)Gal(b1-3)GlcNAc(b1-2)Man(a1-3)[Fuc(a1-2)Gal(b1-3)GlcNAc(b1-2)Man(a1-6)]Man(b1-4)GlcNAc(b1-4)GlcNAc
Method in brief: as §1

[7] = target: Fuc(a1-2)Gal(b1-3)GlcNAc(b1-3)[Neu5Ac(a2-6)Gal(b1-4)GlcNAc(b1-6)]Gal(b1-4)Glc
Method in brief: as §1

[8] = target: Fuc(a1-2)Gal(b1-4)Fuc(a1-3)]GlcNAc(b1-2)Man(a1-3)[Fuc(a1-2)Gal(b1-4)[Fuc(a1-3)]GlcNAc(b1-2)Man(a1-6)]Man(b1-4)GlcNAc(b1-4)GlcNAc
Method in brief: as §1

[9] = target: Fuc(a1-2)Gal(b1-4)GlcNAc(b1-3)Gal(b1-4)GlcNAc(b1-2)Man(a1-3)[Fuc(a1-2)Gal(b1-4)GlcNAc(b1-3)Gal(b1-4)GlcNAc(b1-2)Man(a1-6)]Man(b1-4)GlcNAc(b1-4)GlcNAc
Method in brief: as §1

[10] = target: Fuc(a1-2)Gal(b1-4)GlcNAc(b1-3)Gal(b1-4)GlcNAc(b1-3)Gal(b1-4)GlcNAc
Method in brief: as §1

[11] = target: Fuc(a1-2)Gal(b1-4)GlcNAc(b1-6)GalNAc
Method in brief: as §1

[12] = target: Fuc(a1-2)Gal(b1-4)[Fuc(a1-3)]GlcNAc
Method in brief: as §1

[13] = target: Fuc(a1-2)Gal(b1-4)[Fuc(a1-3)]GlcNAc(b1-2)Man(a1-3)[Fuc(a1-2)Gal(b1-4)[Fuc(a1-3)]GlcNAc(b1-2)Man(a1-6)]Man(b1-4)GlcNAc(b1-4)[Fuc(a1-6)]GlcNAc
Method in brief: as §1

[14] = target: Fuc(a1-2)Gal(b1-4)[Fuc(a1-3)]GlcNAc(b1-2)[Fuc(a1-2)Gal(b1-4)[Fuc(a1-3)]GlcNAc(b1-4)]Man(a1-3)[Fuc(a1-2)Gal(b1-4)[Fuc(a1-3)]GlcNAc(b1-2)Man(a1-6)]Man(b1-4)GlcNAc(b1-4)GlcNAc
Method in brief: as §1

[15] = target: Fuc(a1-2)Gal(b1-4)[Fuc(a1-3)]GlcNAc(b1-3)Gal(b1-4)[Fuc(a1-3)]GlcNAc
Method in brief: as §1

[16] = target: Fuc(a1-2)Gal(b1-4)[Fuc(a1-3)]GlcNAc(b1-3)Gal(b1-4)[Fuc(a1-3)]GlcNAc(b1-3)Gal(b1-4)[Fuc(a1-3)]GlcNAc
Method in brief: as §1

[17] = target: Fuc(a1-2)[Gal(a1-3)]Gal
Method in brief: as §1

[18] = target: Fuc(a1-2)[Gal(a1-3)]Gal(b1-3)GalNAc
Method in brief: as §1

[19] = target: Fuc(a1-2)[Gal(a1-3)]Gal(b1-3)GlcNAc(b1-3)GalNAc
Method in brief: as §1

[20] = target: Fuc(a1-2)[Gal(a1-4)]Gal(b1-4)GlcNAc
Method in brief: as §1

[21] = target: Fuc(a1-2)[GalNAc(a1-3)]Gal(b1-3)GalNAc(a1-3)[Fuc(a1-2)]Gal(b1-4)GlcNAc
Method in brief: as §1

[22] = target: Fuc(a1-2)[GalNAc(a1-3)]Gal(b1-4)GlcNAc(b1-2)Man
Method in brief: as §1

[23] = target: Fuc(a1-2)[GalNAc(a1-3)]Gal(b1-4)GlcNAc(b1-2)Man(a1-3)[Fuc(a1-2)[GalNAc(a1-3)]Gal(b1-4)GlcNAc(b1-2)Man(a1-6)]Man(b1-4)GlcNAc(b1-4)[Fuc(a1-6)]GlcNAc
Method in brief: as §1

[24] = target: Fuc(a1-2)[GalNAc(a1-3)]Gal(b1-4)GlcNAc(b1-3)Gal(b1-4)GlcNAc(b1-3)Gal(b1-4)GlcNAc
Method in brief: as §1

[25] = target: Fuc(a1-2)[GalNAc(b1-3)]Gal
Method in brief: as §1

[26] = target: Fuc(a1-3)[Gal3S(b1-4)]GlcNAc
Method in brief: as §1

[27] = target: Gal(a1-3)Gal(b1-4)GlcNAc(b1-6)GalNAc
Method in brief: as §1

[28] = target: Gal(b1-3)GlcNAc6S
Method in brief: as §1

[29] = target: Gal(b1-4)GlcNAc(b1-2)Man(a1-3)[Gal(b1-4)GlcNAc(b1-2)Man(a1-6)][Gal(b1-4)GlcNAc(b1-4)]Man(b1-4)GlcNAc(b1-4)[Fuc(a1-6)]GlcNAc
Method in brief: as §1

[30] = target: Gal(b1-4)GlcNAc(b1-2)[Gal(b1-4)GlcNAc(b1-6)]Man(a1-6)[Gal(b1-4)GlcNAc(b1-2)Man(a1-3)]Man(b1-4)GlcNAc(b1-4)[Fuc(a1-6)]GlcNAc
Method in brief: as §1

[31] = target: Gal(b1-4)GlcNAc(b1-3)Gal(b1-4)GlcNAc(b1-3)Gal(b1-4)GlcNAc(b1-3)Gal(b1-4)GlcNAc(b1-3)Gal(b1-4)GlcNAc(b1-2)Man(a1-3)[Gal(b1-4)GlcNAc(b1-3)Gal(b1-4)GlcNAc(b1-3)Gal(b1-4)GlcNAc(b1-3)Gal(b1-4)GlcNAc(b1-3)Gal(b1-4)GlcNAc(b1-2)Man(a1-6)]Man(b1-4)GlcNAc(b1-4)GlcNAc
Method in brief: as §1

[32] = target: Gal(b1-4)GlcNAc(b1-3)Gal(b1-4)GlcNAc(b1-3)[Gal(b1-4)GlcNAc(b1-3)Gal(b1-4)GlcNAc(b1-6)]GalNAc
Method in brief: as §1

[33] = target: Gal6S(b1-4)Glc
Method in brief: as §1

[34] = target: GalNAc(a1-3)GalNAc(b1-3)Gal(a1-4)Gal(b1-4)Glc
Method in brief: as §1

| Binder | glycan array binding signal (z-score) [1] | glycan array binding signal (z-score) [2] | glycan array binding signal (z-score) [3] | glycan array binding signal (z-score) [4] | glycan array binding signal (z-score) [5] | glycan array binding signal (z-score) [6] | glycan array binding signal (z-score) [7] | glycan array binding signal (z-score) [8] | glycan array binding signal (z-score) [9] | glycan array binding signal (z-score) [10] | glycan array binding signal (z-score) [11] | glycan array binding signal (z-score) [12] | glycan array binding signal (z-score) [13] | glycan array binding signal (z-score) [14] | glycan array binding signal (z-score) [15] | glycan array binding signal (z-score) [16] | glycan array binding signal (z-score) [17] | glycan array binding signal (z-score) [18] | glycan array binding signal (z-score) [19] | glycan array binding signal (z-score) [20] | glycan array binding signal (z-score) [21] | glycan array binding signal (z-score) [22] | glycan array binding signal (z-score) [23] | glycan array binding signal (z-score) [24] | glycan array binding signal (z-score) [25] | glycan array binding signal (z-score) [26] | glycan array binding signal (z-score) [27] | glycan array binding signal (z-score) [28] | glycan array binding signal (z-score) [29] | glycan array binding signal (z-score) [30] | glycan array binding signal (z-score) [31] | glycan array binding signal (z-score) [32] | glycan array binding signal (z-score) [33] | glycan array binding signal (z-score) [34] |
| --- | --- | --- | --- | --- | --- | --- | --- | --- | --- | --- | --- | --- | --- | --- | --- | --- | --- | --- | --- | --- | --- | --- | --- | --- | --- | --- | --- | --- | --- | --- | --- | --- | --- | --- |
| B1 | -0.153 | -1.94 | -0.361 | 0.087 |  |  |  |  |  |  |  |  |  |  |  |  |  |  |  |  |  |  |  |  |  |  |  |  |  |  |  |  |  |  |
| B2 |  |  |  |  | 4.93 | 0.052 | -0.56 | 0.398 | 9.35 | 4.15 | 4.78 | 3.89 | 3.58 | 0.785 | 9.04 | 5.04 | 3.18 | -0.442 | 0.499 | 4.37 | -0.325 | 1.44 | 0.363 | 4.02 | -0.567 | 0.551 | 0.325 | -0.504 | 1.72 | -0.467 | -0.491 | -0.245 | -0.356 | -0.338 |
